The results in this text go back to the supplement of paper PMC10338343.

± gives the standard deviation.

This experiment deals with EfPiwi piRISC loaded with piRNA #1 (26 nt). In words: pre-steady-state target cleavage rate (min^-1); auxiliary factor: 500 nM Ephydatia muelleri Gtsf1; guide: piRNA #1 5'p-UGAGGUAGUAGGUUGUAUAGUAUCCA; MIWI and MILI are mouse PIWI proteins and EfPiwi is from a freshwater sponge; tags in brackets are library labels; higher = faster piRNA-guided slicing of the target. An outline of the steps:
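Active affinity-purified piRISC (1 nM) loaded with one synthetic guide was mixed with a transcribed, DNA-blocked target RNA library (0.1 nM), with or without 500 nM GTSF1 partner protein, in HEPES–potassium acetate buffer at 33 °C for 0–8 or 0–960 min. Uncleaved targets were sequenced, normalised to depth and to weakly complementary targets, and pooled across three trials, with k3 capped at 0.0001 min^-1. The pre-steady-state cleavage rate was determined with a burst-and-steady-state fit.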
On to “GGAGACCAUACUAUACAACCUACAUGGAGA [g8:g23:cont:t1A]”, for which the “pre-steady-state target cleavage rate” value was found to be 0.00382 ± 0.0038.
On to GGAGACCAUACUAUACAACACUACUACCUCA, for which the “pre-steady-state target cleavage rate” value is 0.00469 ± 0.0037.
As for GGAGAGGAUACUAUACAUCCUACUAGCUCA, the “pre-steady-state target cleavage rate” value was 0.00277 ± 0.0019.
The value for GGAGAGGAUACUAUACAGACCUACUACCUCA was 0.00626 ± 0.0046.
For GGAGUGGAUACUAUACAACCUACUACACUCA, the “pre-steady-state target cleavage rate” value came to 0.00464 ± 0.0021.
The value for GGAGACGAUACUAUAGAACCUAGUACCUCA was 0.0018 ± 0.0015.
Regarding GGAGACCUAUGAUAUGUACCUACUACGCUCA, the “pre-steady-state target cleavage rate” value is < 0.0001.
The value for GGAGUGGAUACUAUAGAACCUACUAGCUCA was 0.00232 ± 0.0015; that for GGAGACCAUACUAUACAACGCUACUACCUCA was 0.0082 ± 0.0044.
The value for GGAGAGGAUACUAUACUUCCUACUACCUCA was 0.00555 ± 0.0051.
The value for GGAGAGGGAUACUAUACAACCUACUACCUCA was 0.0946 ± 0.037; that for GGAGACGAUACUAUACAACCUUCUACCUGA was 0.0056 ± 0.0024; that for GGAGACGAUACUAUACAACCUACUUCCUCA was 0.00431 ± 0.0018.
As for GGAGUGGAUACUAUACAACCUCACUACCUCA, the “pre-steady-state target cleavage rate” value came to 0.00417 ± 0.0022.
As to GGAGAGCAUACUAUACAACGUACUACCUCA, the “pre-steady-state target cleavage rate” value amounted to 0.00394 ± 0.0014.
With GGAGACGAUACUAUACACACCUACUACCUCA, the “pre-steady-state target cleavage rate” value worked out at 0.0061 ± 0.0026.
The value for GGAGACCUAUGAAUCACAACCUACUACCUCA was 0.00389 ± 0.0034; that for GGAGACCUUACUAUAGAACCUACUACCUCA was 0.00324 ± 0.0026.
For GGAGACGAUACUAUACAAUCCUACUACCUCA, the “pre-steady-state target cleavage rate” value came out at 0.0069 ± 0.004.
The value for GGAGUGGAUACUAUUCAACCUACUACGUCA was 0.00281 ± 0.0015; that for “GGAGACCUAUGAUAUGUUGGUACUACCUCU [g2:g10:cont:t1U]” was < 0.0001.
Regarding GGAGACCUAUGAUAUGAUCCUAGUACCUCA, the “pre-steady-state target cleavage rate” value is < 0.0001.
Consider “GGAGAGGAUACUAUACAACCUACUUGGAGA [g7:g25:cont:t1A]”, for which the “pre-steady-state target cleavage rate” value stood at 0.00281 ± 0.0022.
Regarding GGAGACCUAUGAAUAGAACCUACUAGCUCA, the “pre-steady-state target cleavage rate” value is < 0.0001.
The value for GGAGACCAUACUAUACAACCUACUACCUUCA was 0.0679 ± 0.02; that for GGAGAGGAUACUUUACAACCUACUACCUCA was 0.00667 ± 0.0036; that for GGAGACCUAACUAUACAACCUAGUACCACA was 0.00588 ± 0.0049.
The value for GGAGUGGAUACUAUACAACCUACAACGUCA was 0.00302 ± 0.0017; that for “GGAGUGGAUACUAUACAACCUACUAGGAGA [g6:g26:cont:t1A]” was 0.00291 ± 0.0023.
The value for GGAGUGGAUACUAUACAACCUACUACCCCA was 0.00727 ± 0.0025; that for GGAGAGGAUACUAUACAACCUUACUACCUCA was 0.00845 ± 0.0045; that for GGAGAGGAUACUAUACAACCUGCUACCUCA was 0.114 ± 0.043.
As for GGAGACCUAAGUUUACAACCUACUACCUCA, the “pre-steady-state target cleavage rate” value is 0.00645 ± 0.0046.
The value for GGAGUGGAUACUAUACAACCUUGUACCUCA was 0.00568 ± 0.0024.
The value for GGAGACCAUACUAUUCAACCUACUAGCUCA was 0.00459 ± 0.0044; that for GGAGUGGAUACUAUACAACGUACUACGUCA was 0.0036 ± 0.0015.
Turning to GGAGAGGAUAGUAUACAACCUACUUCCUCA, the “pre-steady-state target cleavage rate” value amounted to 0.00319 ± 0.0018.
The value for GGAGACCUAUGUAUACAACCUACAUGCUCA was < 0.0001; that for GGAGACGAUACUAUAGAACCUUCUACCUCA was 0.00285 ± 0.0016; that for GGAGACCUAAGCUAUACAACCUACUACCUCA was 0.184 ± 0.066.
